# Measured values from PMC7862700, “An all-to-all approach to the identification of sequence-specific readers for epigenetic DNA modifications on cytosine”.
# Legend:
# Assay in all cases: DAPPL (digital affinity profiling via proximity ligation, sequencing); 10 mM Tris-HCl pH 7.5, 50 mM NaCl, 1 mM DTT, 4% glycerol, room temperature, 30 min; GST-TFs on glutathione beads, 16-mer random dsDNA library, 0.1% formaldehyde crosslink after washing; high values mean tight binding
# [1] = target: T1, FLI1 (Homo sapiens, UniProt Q01543 1-452); conditions: protein: recombinant; tags: N-terminal GST; dsDNA, one strand shown
# T1 sequence: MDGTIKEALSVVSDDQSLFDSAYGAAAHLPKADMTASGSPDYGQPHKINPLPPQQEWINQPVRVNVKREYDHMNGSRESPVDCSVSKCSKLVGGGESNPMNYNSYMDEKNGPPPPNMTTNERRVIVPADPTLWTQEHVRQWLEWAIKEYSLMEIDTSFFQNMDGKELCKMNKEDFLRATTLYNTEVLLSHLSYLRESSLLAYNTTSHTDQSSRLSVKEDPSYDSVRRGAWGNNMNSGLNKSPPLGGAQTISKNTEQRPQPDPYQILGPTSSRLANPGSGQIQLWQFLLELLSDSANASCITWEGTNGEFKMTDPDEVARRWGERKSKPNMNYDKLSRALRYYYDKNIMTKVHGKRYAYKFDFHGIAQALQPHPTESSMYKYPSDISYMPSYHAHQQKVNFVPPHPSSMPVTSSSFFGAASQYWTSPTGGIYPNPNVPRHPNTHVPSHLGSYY
# In short: (§1)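 Each value of binding signal is a hexamer's read frequency for a factor divided by the same hexamer's frequency in the tag-only sample. Barcoded, bead-captured GST fusions of human transcription factors made in yeast were pooled with that sample and incubated with 200 nmole of a random double-stranded 16-mer DNA library in Tris/NaCl/DTT/glycerol buffer at room temperature for 30 min. Washing, 0.1% formaldehyde crosslinking, proximity ligation, PCR and Illumina NextSeq500 sequencing followed.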
# [2] = target: T2, ELK1 (Homo sapiens, UniProt P19419 1-428); conditions: protein: recombinant; tags: N-terminal GST; dsDNA, one strand shown
# T2 sequence: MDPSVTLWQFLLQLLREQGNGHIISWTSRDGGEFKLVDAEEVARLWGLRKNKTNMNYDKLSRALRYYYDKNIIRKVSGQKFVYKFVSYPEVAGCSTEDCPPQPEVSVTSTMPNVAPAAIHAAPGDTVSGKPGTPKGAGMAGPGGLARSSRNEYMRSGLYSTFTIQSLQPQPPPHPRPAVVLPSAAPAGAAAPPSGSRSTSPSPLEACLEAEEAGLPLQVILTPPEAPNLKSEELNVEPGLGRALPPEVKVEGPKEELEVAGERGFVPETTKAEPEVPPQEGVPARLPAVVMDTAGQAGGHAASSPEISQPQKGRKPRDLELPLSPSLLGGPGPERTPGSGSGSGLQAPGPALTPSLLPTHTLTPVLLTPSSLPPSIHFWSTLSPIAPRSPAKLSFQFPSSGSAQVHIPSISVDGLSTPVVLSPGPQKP
# In short: as §1
# [3] = target: T3, ERG (Homo sapiens, UniProt P11308 1-479); conditions: protein: recombinant; tags: N-terminal GST; dsDNA, one strand shown
# T3 sequence: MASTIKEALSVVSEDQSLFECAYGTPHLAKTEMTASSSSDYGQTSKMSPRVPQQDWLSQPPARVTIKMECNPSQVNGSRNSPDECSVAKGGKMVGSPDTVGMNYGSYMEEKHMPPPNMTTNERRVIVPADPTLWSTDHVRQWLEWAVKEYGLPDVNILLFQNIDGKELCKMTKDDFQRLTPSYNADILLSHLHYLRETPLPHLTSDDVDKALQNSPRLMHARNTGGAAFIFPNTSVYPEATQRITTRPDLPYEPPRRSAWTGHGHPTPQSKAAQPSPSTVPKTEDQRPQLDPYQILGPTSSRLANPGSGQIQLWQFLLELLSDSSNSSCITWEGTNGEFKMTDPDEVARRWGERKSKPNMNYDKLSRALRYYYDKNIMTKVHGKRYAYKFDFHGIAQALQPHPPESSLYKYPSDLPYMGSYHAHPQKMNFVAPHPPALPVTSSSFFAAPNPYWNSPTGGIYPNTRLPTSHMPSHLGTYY
# In short: as §1
# [4] = target: ELF1 (Homo sapiens, UniProt P32519 1-619); conditions: protein: recombinant; tags: N-terminal GST; dsDNA, one strand shown
# In short: as §1
# [5] = target: T4, EHF (Homo sapiens, UniProt Q9NZC4 1-300); conditions: protein: recombinant; tags: N-terminal GST; dsDNA, one strand shown
# T4 sequence: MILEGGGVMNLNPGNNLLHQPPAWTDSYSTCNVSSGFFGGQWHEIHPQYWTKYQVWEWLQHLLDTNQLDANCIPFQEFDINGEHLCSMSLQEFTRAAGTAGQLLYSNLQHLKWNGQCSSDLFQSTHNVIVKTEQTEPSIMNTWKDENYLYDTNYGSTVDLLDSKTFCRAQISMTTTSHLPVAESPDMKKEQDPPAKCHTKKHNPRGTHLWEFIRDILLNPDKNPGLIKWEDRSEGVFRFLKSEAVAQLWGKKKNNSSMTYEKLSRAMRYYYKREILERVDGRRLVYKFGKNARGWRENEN
# In short: as §1
# [6] = target: T5, ELK3 (Homo sapiens, UniProt P41970 1-407); conditions: protein: recombinant; tags: N-terminal GST; dsDNA, one strand shown
# T5 sequence: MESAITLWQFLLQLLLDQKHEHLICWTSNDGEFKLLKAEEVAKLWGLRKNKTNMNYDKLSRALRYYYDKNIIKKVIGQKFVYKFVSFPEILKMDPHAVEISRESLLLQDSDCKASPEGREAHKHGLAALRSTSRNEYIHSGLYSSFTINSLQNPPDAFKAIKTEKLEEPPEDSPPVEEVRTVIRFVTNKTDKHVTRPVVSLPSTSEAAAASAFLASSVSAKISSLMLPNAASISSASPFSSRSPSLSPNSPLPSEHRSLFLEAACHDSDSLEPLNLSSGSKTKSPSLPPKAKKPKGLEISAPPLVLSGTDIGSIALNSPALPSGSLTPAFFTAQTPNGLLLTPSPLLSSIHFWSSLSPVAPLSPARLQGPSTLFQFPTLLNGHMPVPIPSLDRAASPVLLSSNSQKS
# In short: as §1
# [7] = target: T6, FEV (Homo sapiens, UniProt Q99581 1-238); conditions: protein: recombinant; tags: N-terminal GST; dsDNA, one strand shown
# T6 sequence: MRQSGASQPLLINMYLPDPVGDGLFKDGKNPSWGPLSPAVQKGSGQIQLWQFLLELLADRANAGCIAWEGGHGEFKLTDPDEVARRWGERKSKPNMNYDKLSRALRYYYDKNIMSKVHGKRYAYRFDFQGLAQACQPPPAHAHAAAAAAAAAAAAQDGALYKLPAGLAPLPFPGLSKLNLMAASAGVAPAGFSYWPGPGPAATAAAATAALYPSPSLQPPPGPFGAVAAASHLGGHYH
# In short: as §1
# [8] = target: ETV5 (Homo sapiens, UniProt P41161 1-510); conditions: protein: recombinant; tags: N-terminal GST; dsDNA, one strand shown
# In short: as §1
# [9] = target: HSF1 (Homo sapiens, UniProt Q00613 1-529); conditions: protein: recombinant; tags: N-terminal GST; chain copies: 3; dsDNA, one strand shown
# In short: as §1
# [10] = target: T7, SPIC (Homo sapiens, UniProt Q8N5J4 1-248); conditions: protein: recombinant; tags: N-terminal GST; dsDNA, one strand shown
# T7 sequence: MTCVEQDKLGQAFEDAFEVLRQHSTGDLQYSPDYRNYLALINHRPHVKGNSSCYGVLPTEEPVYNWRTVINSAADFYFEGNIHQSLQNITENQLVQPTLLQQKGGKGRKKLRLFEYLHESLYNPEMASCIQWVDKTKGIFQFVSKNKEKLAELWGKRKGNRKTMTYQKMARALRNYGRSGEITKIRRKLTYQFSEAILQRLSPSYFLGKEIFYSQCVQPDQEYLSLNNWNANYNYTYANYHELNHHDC
# In short: as §1
# [11] = target: ELF4 (Homo sapiens, UniProt Q99607 1-663); conditions: protein: recombinant; tags: N-terminal GST; dsDNA, one strand shown
# In short: as §1
# [12] = target: T8, ELK4 (Homo sapiens, UniProt P28324-2 1-405); conditions: protein: recombinant; tags: N-terminal GST; dsDNA, one strand shown
# T8 sequence: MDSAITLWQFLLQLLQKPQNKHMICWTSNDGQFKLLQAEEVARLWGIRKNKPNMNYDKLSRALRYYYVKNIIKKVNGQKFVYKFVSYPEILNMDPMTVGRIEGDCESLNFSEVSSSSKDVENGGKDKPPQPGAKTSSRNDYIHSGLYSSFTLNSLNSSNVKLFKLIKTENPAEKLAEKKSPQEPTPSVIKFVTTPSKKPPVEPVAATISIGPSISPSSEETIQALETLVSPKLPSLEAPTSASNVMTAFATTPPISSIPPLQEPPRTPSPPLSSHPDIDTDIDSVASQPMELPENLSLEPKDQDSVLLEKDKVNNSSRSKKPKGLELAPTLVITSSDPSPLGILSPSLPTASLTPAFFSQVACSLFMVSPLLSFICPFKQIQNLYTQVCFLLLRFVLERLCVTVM
# In short: as §1
# [13] = target: T9, ETV2 (Homo sapiens, UniProt O00321 1-342); conditions: protein: recombinant; tags: N-terminal GST; dsDNA, one strand shown
# T9 sequence: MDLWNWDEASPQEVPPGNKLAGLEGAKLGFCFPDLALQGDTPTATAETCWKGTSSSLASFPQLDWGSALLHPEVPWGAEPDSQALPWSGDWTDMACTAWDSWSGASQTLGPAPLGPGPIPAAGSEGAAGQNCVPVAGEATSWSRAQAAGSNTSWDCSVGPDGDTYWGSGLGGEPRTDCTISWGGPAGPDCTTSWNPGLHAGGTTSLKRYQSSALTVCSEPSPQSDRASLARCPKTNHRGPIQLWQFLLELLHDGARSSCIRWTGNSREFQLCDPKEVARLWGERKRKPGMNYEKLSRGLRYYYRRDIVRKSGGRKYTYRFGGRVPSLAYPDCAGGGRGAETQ
# In short: as §1
# [14] = target: T10, ELF3 (Homo sapiens, UniProt P78545 1-371); conditions: protein: recombinant; tags: N-terminal GST; dsDNA, one strand shown
# T10 sequence: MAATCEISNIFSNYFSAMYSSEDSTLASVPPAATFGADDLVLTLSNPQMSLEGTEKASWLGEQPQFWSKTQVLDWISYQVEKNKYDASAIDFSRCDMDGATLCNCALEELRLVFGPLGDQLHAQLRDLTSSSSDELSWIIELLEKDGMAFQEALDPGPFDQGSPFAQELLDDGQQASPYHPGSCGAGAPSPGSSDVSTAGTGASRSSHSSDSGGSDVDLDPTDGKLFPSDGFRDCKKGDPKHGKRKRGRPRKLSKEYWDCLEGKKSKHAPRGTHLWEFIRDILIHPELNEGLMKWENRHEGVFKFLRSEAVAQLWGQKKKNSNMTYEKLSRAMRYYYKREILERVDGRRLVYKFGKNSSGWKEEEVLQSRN
# In short: as §1
# [15] = target: CRX (Homo sapiens, UniProt O43186 1-299); conditions: protein: recombinant; tags: N-terminal GST; dsDNA, one strand shown
# In short: as §1
# [16] = target: ETV1 (Homo sapiens, UniProt P50549 1-477); conditions: protein: recombinant; tags: N-terminal GST; dsDNA, one strand shown
# In short: as §1
# Chain of ETV5 (P41161 whole entry): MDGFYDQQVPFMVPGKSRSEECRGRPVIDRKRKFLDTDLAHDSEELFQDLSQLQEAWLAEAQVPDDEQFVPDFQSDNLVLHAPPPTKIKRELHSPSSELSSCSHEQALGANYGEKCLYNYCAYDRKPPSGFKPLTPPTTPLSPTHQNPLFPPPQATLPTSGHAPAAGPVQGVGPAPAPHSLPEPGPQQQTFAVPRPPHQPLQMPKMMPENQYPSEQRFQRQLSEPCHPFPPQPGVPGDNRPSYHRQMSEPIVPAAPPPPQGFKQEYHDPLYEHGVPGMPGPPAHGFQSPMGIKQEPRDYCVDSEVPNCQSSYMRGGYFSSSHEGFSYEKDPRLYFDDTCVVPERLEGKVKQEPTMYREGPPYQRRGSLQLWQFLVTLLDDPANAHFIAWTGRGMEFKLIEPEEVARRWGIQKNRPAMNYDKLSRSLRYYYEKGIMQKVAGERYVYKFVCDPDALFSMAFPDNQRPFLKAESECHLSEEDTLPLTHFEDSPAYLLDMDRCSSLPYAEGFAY
# Chain of ETV1 (P50549 whole entry): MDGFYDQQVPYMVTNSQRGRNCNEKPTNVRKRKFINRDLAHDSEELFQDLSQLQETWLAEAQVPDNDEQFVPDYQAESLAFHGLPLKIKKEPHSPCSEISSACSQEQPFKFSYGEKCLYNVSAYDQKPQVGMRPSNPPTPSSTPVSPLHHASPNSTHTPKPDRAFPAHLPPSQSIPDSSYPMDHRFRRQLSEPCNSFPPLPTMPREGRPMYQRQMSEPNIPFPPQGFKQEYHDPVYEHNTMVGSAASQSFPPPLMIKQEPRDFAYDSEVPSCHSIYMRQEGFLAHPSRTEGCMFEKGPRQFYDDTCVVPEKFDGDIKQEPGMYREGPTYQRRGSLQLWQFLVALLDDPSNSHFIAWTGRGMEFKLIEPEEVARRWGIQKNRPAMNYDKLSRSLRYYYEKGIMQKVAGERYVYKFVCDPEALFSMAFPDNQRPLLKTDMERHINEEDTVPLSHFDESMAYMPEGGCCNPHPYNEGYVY
# Chain of ELF4 (Q99607 whole entry): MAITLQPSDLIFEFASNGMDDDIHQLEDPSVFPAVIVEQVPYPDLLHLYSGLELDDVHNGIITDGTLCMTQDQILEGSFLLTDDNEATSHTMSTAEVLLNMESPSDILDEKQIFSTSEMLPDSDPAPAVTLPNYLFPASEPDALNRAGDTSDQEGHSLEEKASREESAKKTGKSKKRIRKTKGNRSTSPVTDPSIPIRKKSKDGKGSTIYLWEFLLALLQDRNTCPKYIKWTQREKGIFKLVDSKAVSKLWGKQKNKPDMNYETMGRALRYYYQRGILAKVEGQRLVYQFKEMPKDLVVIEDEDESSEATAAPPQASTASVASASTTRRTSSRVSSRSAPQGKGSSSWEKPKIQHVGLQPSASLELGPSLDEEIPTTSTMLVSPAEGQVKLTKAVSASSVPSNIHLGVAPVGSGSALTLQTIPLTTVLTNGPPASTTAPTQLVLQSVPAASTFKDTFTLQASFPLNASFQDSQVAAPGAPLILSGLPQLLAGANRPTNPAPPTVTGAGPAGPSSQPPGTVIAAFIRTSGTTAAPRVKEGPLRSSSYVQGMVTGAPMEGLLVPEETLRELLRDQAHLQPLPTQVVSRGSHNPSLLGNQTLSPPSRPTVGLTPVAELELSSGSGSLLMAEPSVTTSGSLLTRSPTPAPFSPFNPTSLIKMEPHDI
# Chain of ELF1 (P32519 whole entry): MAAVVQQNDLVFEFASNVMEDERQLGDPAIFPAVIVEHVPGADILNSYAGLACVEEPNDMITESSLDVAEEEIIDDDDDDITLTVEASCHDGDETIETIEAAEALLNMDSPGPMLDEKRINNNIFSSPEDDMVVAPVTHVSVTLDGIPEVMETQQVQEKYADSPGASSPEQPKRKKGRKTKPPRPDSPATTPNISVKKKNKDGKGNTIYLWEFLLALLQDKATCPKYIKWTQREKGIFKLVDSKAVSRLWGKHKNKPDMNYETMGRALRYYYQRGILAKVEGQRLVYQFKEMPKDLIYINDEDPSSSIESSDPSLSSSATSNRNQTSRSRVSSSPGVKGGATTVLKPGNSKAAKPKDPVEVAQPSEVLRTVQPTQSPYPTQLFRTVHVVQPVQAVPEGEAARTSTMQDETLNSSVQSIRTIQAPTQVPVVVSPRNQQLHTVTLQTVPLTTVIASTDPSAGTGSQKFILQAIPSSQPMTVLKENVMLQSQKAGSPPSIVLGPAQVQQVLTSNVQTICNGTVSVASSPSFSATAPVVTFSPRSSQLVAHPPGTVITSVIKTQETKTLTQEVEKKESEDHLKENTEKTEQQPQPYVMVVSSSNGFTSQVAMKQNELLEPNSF
# Chain of CRX (O43186 whole entry): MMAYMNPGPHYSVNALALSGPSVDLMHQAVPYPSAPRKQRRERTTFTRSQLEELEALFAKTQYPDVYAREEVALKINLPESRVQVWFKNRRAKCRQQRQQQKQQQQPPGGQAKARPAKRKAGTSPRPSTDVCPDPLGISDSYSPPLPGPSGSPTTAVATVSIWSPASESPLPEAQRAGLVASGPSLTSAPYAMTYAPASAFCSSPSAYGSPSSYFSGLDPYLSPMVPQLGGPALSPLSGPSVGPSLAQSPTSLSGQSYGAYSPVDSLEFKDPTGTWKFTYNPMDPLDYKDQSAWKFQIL
# Chain of HSF1 (Q00613 whole entry): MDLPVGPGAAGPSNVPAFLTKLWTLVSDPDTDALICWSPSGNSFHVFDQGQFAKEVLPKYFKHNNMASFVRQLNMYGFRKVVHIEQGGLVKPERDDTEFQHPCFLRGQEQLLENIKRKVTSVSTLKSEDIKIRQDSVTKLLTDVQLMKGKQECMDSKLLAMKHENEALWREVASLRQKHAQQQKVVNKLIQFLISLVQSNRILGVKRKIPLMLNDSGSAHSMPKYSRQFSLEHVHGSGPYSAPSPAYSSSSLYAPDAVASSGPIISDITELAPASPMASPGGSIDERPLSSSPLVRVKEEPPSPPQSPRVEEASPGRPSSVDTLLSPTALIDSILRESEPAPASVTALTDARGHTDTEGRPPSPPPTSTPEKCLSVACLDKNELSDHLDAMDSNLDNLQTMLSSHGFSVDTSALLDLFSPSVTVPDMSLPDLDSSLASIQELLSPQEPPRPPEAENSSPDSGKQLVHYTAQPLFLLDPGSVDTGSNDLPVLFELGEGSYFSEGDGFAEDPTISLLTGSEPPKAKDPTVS
sequence,measurement,setting,value
TACAAG,binding signal,[1],"1.06 fold enrichment (6-mer frequency, TF over GST control)"
same,binding signal,[2],"1.03 fold enrichment (6-mer frequency, TF over GST control)"
same,binding signal,[3],"1.04 fold enrichment (6-mer frequency, TF over GST control)"
same,binding signal,[4],"1.06 fold enrichment (6-mer frequency, TF over GST control)"
same,binding signal,[5],"1.09 fold enrichment (6-mer frequency, TF over GST control)"
same,binding signal,[6],"1.04 fold enrichment (6-mer frequency, TF over GST control)"
same,binding signal,[7],"1.01 fold enrichment (6-mer frequency, TF over GST control)"
same,binding signal,[8],"1.15 fold enrichment (6-mer frequency, TF over GST control)"
same,binding signal,[9],"1.07 fold enrichment (6-mer frequency, TF over GST control)"
same,binding signal,[10],"1.17 fold enrichment (6-mer frequency, TF over GST control)"
same,binding signal,[11],"1.1 fold enrichment (6-mer frequency, TF over GST control)"
same,binding signal,[12],"1.16 fold enrichment (6-mer frequency, TF over GST control)"
same,binding signal,[13],"1.03 fold enrichment (6-mer frequency, TF over GST control)"
same,binding signal,[14],"1.23 fold enrichment (6-mer frequency, TF over GST control)"
same,binding signal,[15],"1.11 fold enrichment (6-mer frequency, TF over GST control)"
same,binding signal,[16],"1.06 fold enrichment (6-mer frequency, TF over GST control)"
